HTT ATP protect = cytoprotection in Huntington HTT-Q103 PC12 cell model | PC12 HTT-Q103 induced, cytoprotection, ATP luminescence, 40 h | hit rate 0.14% among 230,000 | Potency, µM (top dose mostly 56.4 µM), without a hit: cytoprotection (ATP increase), actives largely listed as activators; active = well fitted curve in the direction sought with a large enough effect; inconclusive = small, poorly fitted or top-dose-only effect, or another doubt; inactive = no such curve, though single readings can be large; an effect the other way counts as inactive or inconclusive; note: % of control where 0% means no effect; nearly all actives have a fitted effect of over 45% in size
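Huntington model: PC12 line, ecdysone-inducible HTTQ103 exon1–GFP, tebufenozide 100 nM. Test articles in a dose series. Endpoint luminescence from cellular ATP.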
HTT aggregate = mutant huntingtin aggregation inhibition | PC12 HttQ103-GFP aggregates, Acumen cytometry, 40 h | Potency, µM (titrated, usually from 46.1 µM), without a hit: at the top dose activity change, negative = inhibition, actives largely listed as inhibitors | hit rate 1.1% among 220,000; active = well fitted curve in the direction sought with a large enough effect; inconclusive = small, poorly fitted or top-dose-only effect, or another doubt; inactive = no such curve, though single readings can be large; an effect the other way counts as inactive or inconclusive; note: % is set by controls: 0 for no effect and ±100 for the full control effect; nearly all actives have a fitted effect of over 60% in size
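Compounds (qHTS titration) were added to PC12 cells expressing an ecdysone-driven HTT exon 1 Q103–GFP fusion after induction with 100 nM tebufenozide. Aggregate formation was measured as GFP objects in cell lysates.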
KDM4E inh = blocks human JMJD2E demethylase activity. JMJD2E catalytic domain, FDH-coupled NADH fluorescence (FDH is formaldehyde dehydrogenase). hit rate 1.6% among 230,000. Potency, µM (top dose mostly 57.1 µM), for the others: at the top dose activity change, negative = inhibition, most hits filed as inhibitors;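 note: 0% = wells with enzyme and -100% = buffer wells without enzyme; nearly all actives have a fitted effect of over 50% in size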
Target sequence (B2RXH2 1-337 limits assumed): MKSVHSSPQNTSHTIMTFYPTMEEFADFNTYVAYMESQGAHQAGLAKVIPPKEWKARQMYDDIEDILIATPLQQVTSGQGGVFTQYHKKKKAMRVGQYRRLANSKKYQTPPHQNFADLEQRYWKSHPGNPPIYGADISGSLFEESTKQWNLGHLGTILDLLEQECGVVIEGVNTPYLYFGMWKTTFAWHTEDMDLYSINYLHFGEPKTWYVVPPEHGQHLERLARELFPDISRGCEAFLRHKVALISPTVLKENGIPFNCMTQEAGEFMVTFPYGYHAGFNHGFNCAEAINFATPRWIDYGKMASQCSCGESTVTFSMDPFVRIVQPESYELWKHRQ
HPGD inh = HPGD (human) dehydrogenase inhibition; hit rate 4.3% among 150,000; purified HPGD, NADH fluorescence kinetic, PGE2 substrate; AID 894; P15428; Potency, µM, for inactives: top-dose activity change, negative = inhibition, usual class: inhibitors; note: % is set by controls: 0 for no effect and ±100 for the full control effect
Target sequence (P15428 whole entry, looked up): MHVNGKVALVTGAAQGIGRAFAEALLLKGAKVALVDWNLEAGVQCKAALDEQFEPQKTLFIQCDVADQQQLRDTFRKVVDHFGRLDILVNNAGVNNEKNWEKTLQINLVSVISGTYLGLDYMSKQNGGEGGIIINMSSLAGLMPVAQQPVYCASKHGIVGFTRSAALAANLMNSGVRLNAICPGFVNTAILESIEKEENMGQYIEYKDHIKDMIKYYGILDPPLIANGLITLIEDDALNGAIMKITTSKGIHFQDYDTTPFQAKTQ
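NADH formation kinetics: reaction with 30 uM PGE2 and 1 mM NAD+ (final), 20 nM enzyme, Tris-HCl pH 8 with Tween 20, after 15 min compound preincubation at room temperature. Fluorescence change, last versus first of five reads.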
LMNA splice mod = changes lamin A minigene splicing in HeLa cells | HeLa LMNA splicing GFP/RFP minigene ratio, 48 h | Potency, µM (titrated, usually from 46.1 µM), inactives show at the highest dose ratio change, negative = inhibition, actives largely listed as inhibitors | hit rate 0.01% among 200,000; active = well fitted inhibition curve with a large enough effect in the signal ratio, with a control signal flat, not every such curve was filed as active; inconclusive = small, poorly fitted or top-dose-only effect, or effect the other way, or a change in a side signal; the % refers to the signal ratio; note: % is set by controls: 0 for no effect and ±100 for the full control effect
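S3 HeLa cells stably expressing lamin A-EGFP splicing minigene plus DsRed2, 600 cells/well, 48 h compound exposure at 37C. Laser-scanning cytometry; analysed as GFP (500-530 nm)/RFP (575-640 nm) total intensity ratio; 0.5% DMSO vehicle.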
ALDH1A1 inh = ALDH1A1 (human) enzyme inhibition. P00352. Purified ALDH1A1, NADH fluorescence, propionaldehyde substrate. Potency, µM (doses to about 75.3 µM), for inactives: at the top dose activity, negative = inhibition, hits mostly inhibitors. hit rate 7.3% among 220,000. AID 1030;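 note: plate controls were no enzyme wells and a reference inhibitor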
Active calls of the source: *; ? = inconclusive; / = no result shown; [ ] = remark or other dose. Only some compounds are listed: those with a hit (about 9.2% of all), similar ones and a draw of the others. Unless noted, calls come from the whole dose curve; as a rule, active = well fitted inhibition curve with a large enough effect (not every such curve was filed as active); inconclusive = small, poorly fitted or top-dose-only effect, or another doubt; inactive = no such curve, though single readings can be large or run the other way. Potency is the fitted concentration of half-maximal effect.

SMILES	HTT ATP protect	HTT aggregate	KDM4E inh	HPGD inh	LMNA splice mod	ALDH1A1 inh
O=c1[nH]c(SCc2cccc([N+](=O)[O-])c2)nc2nc[nH]c12	-3%[10 µM]	/	/	-4%	/	3%[13.5 µM]
COc1ccc(Sc2nnc(Cc3ccccc3)c3ccccc23)cc1	37%	?	-1%	-14%	?	?
CN(CCN1CCOCC1)Cc1nc(-c2ccc(Cl)cc2)no1	?	23%[9.22 µM]	6%	/	/	/
Cc1ccc(OCC(=O)NCc2cccs2)cc1	-3%	6%	2%	22µM*	-4%	-6%
O=C(CSc1ccc2nnc(-c3ccc(F)cc3)n2n1)N1CCCc2ccccc21	18%[10 µM]	-12%	?	-3%	?	14µM*
CCCCn1c(=O)nc2n(-c3ccc(OC)cc3)c3ccccc3cc-2c1=O	-30%	4%	-13%	/	/	8.9µM*
Cc1nnc(N)s1	-6%[10 µM]	2%[9.22 µM]	0%	/	/	/
CC(=O)N1N=C(c2ccc(C)o2)CC1c1cccc(F)c1 (stereo not given)	30%[10 µM]	21%[9.22 µM]	?	/	-6%[46 µM]	14µM*
O=c1[nH]cnc2scc(C3COc4ccccc4O3)c12 (stereo not given)	23%[0.074 µM]	-28%	-3%	-17%	-2%	2%
CC1=NOC(=O)/C1=C\c1ccc(-c2ccc(Br)cc2C(=O)O)o1	-31%	3%	?	/	/	?
CCCC(=O)N(c1ccc(C(=O)O)cc1)c1nc(-c2ccccc2)c(C)s1	-45%	2%	1%	/	/	-36%
CCNc1ncc2nc(-c3ccc(OC)cc3)c(=O)n(C)c2n1	-123%	/	/	/	7%	?
COc1ccc(S(=O)(=O)Nc2nnc(CC(C)(C)C)s2)cc1	/	/	-7%	/	27%[46 µM]	11µM*
CCCOc1cccc(C(=O)O)c1	-5%	8%	2%	-4%	7%	5%
O=C(c1ccco1)N1CCN(c2nnc(-c3ccccc3)c3ccccc23)CC1	-12%	11%[9.22 µM]	1%	-6%	3%	25µM*
COc1ccc(NC(=O)Cn2nc(-c3ccncc3)ccc2=O)cc1Cl	/	/	/	/	-19%[46 µM]	/
COC(=O)[C@@]1(Cc2ccc(F)cc2)[C@H]2c3cc(C(=O)N(C)C)n(Cc4nc5ccccc5[nH]4)c3C[C@H]2CN1C(=O)c1ccccc1	?	3%	?	-26%	?	?
CC(C(Sc1ccccc1N)c1ccccc1)[N+](=O)[O-] (stereo not given)	-9%[10 µM]	18%[9.22 µM]	11µM*	/	/	/
Cc1ccc(OC(C)C(=O)N2CCN(CCc3ccccn3)CC2)cc1C (stereo not given)	/	/	/	/	23%[46 µM]	/
CSCCC(NC(=O)OC(C)(C)C)C(=O)Oc1ccc2c(=O)c(-c3ccc4c(c3)OCCO4)coc2c1 (stereo not given)	-79%	2%	?	-16%	?	25µM*
O=C1c2ccccc2C(=O)C12OC2c1cccc2ccccc12 (stereo not given)	-5%[10 µM]	35µM*	?	?	-10%	1µM*
CCOc1ccc(C2CC(=O)Nc3c2c(=O)nc(SCc2ccccc2C)n3C)cc1OC (stereo not given)	/	/	/	/	-2%[46 µM]	/
CSc1ccccc1N=CC1=C(O)CC(C)(C)CC1=O	27%	-1%	-19%	-30%	-4%	2µM*
CCC(CC)NC(=O)CO/N=C/c1ccccc1OC(F)F	11%[10 µM]	3%	0%	20µM*	?	2%
Cn1c(=O)c(-c2cc(F)cc(F)c2)nc2cnc(N3CCOCC3)nc21	-1%	/	/	/	8%	1%
SMILES	HTT ATP protect	HTT aggregate	KDM4E inh	HPGD inh	LMNA splice mod	ALDH1A1 inh
COc1cc([C@@H]2c3cc4c(cc3C(OC3OC5COC(C)OC5C(O)C3O)C3COC(=O)[C@@H]32)OCO4)cc(OC)c1O (stereo not given in full)	-53%[1.9 µM]	/	7%	-5%	/	4%
COc1ccc(C(Nc2ccccn2)c2oc(CO)cc(=O)c2O)cc1 (stereo not given)	/	8%	?	?	-4%	?
Cc1cccc(NC(=O)Cn2c(O)c(N=NC(=O)c3ccccc3O)c3ccccc32)c1	26%[10 µM]	-3%	4%	-7%	6%	13µM*
Nn1c(=O)c2ccccc2n2c(SCc3ccccc3)nnc12	-2%[0.074 µM]	-7%	-1%	-11%	13%	14µM*
COc1cc(OC)c(NC(=O)Cn2c(=O)cc(C(F)(F)F)c3c(C)nn(C)c32)cc1Cl	/	/	/	/	-1%[46 µM]	/
Cn1cc(SCC(=O)N2CCCc3ccccc32)c2ccccc21	8%[10 µM]	-10%	-1%	-14%	-24%	10µM*
Cc1cc(OCc2cccc(Cl)c2)c(C)cc1CN1CCOCC1	1.1µM*	?	-2%	/	/	5%
COc1ccc(S(=O)(=O)N2CCN(CC(=O)Nc3ccc(C)c(F)c3)CC2)cc1	14%[10 µM]	-24%	-12%	-9%	-18%	10µM*
CC(C)Oc1cccc(C(=O)NC(=S)Nc2cccnc2)c1	30%[1.9 µM]	1%	5%	-8%	-8%	?
CCN1C(=O)C2C(C1=O)N1C(c3ccccc3)C3C(=O)N(CC)C(=O)C3N1C2c1ccccc1 (stereo not given)	0%	5%	3%	-5%	-9%	-6%
Cc1ncoc1C(=O)N1CCCC(C(=O)c2ccc(-c3ccccc3)c(F)c2)C1 (stereo not given)	-28%	?	-14%	/	?	?
Cc1cc(=O)oc2c(CN(CC(C)C)CC(C)C)c(O)ccc12	8%	6%	?	?	5%	?
CCCN1CCc2c(sc(NC(=S)NC(=O)c3ccccc3)c2C#N)C1	-87%	-10%	?	/	?	7.9µM*
Cc1ccc(-c2ccccc2)n1-c1cccc(C(=O)O)c1	-6%[10 µM]	0%[9.22 µM]	?	/	/	?
C/C(CC(=O)N1CCN(C=O)CC1)=N\NC(=O)c1cc2ccccc2cc1O	19%[10 µM]	-18%	28µM*	-21%	-9%	3%
Cc1ccccc1C(=O)NCCCc1ccccc1	/	-2%	1%	14µM*	5%	-8%
CCCCCCCCCCCCCCC/C=C/[C@@H](O)[C@H](NC(=O)CCCCCCCCCCCCC)OC (tested in a mixture with another compound)	/	/	3%	-8%	-11%	?
Cc1cc(C)c(C)c(S(=O)(=O)N2CCN(C(=O)c3cc(=O)[nH]c4ccccc34)CC2)c1C	-38%	?	?	-7%	?	14µM*
CC(=O)Nc1ccc(S(=O)(=O)N2CCc3nc(COc4ccccc4)c4c(c3C2)CO[C@@H](C)C4)cc1	-17%[10 µM]	/	3%[11.4 µM]	1%	11%[9.22 µM]	9%[13.5 µM]
Cc1ccc(SCC(=O)N(Cc2nc(-c3ccccc3)no2)C(C)C)cc1	4%[0.074 µM]	-8%	1%	5%	-21%	25µM*
COc1cc(/C=C/C(=O)N2CCCc3ccccc32)cc(OC)c1OC	3%[10 µM]	-9%	1%	-10%	?	14µM*
CC(C)OC(=O)CSc1nc(Cc2ccccc2)nc2ccccc12	11%[10 µM]	2%[9.22 µM]	-14%	/	?	?
O=C(CSc1n[nH]c(-c2ccccc2)n1)c1ccc(O)c(O)c1	23%[10 µM]	-11%	28µM*	3.5µM*	?	-2%
N#CC1=C(N)NC(SCc2ccc(F)cc2)=C(C#N)C12CCCCC2	-48%	13µM*	3%	-10%	-5%	?
CCOC(=O)C1CCN(c2nc3cc(OC)ccc3cc2C#N)CC1	7%[10 µM]	?	?	?	15%	?
CC1(C)OC(C)(C)/C(=C/Nc2ccccc2)C1=O	/	-4%	-1%	-15%	?	-4%
